Assay outcomes (PubChem BioAssay)
Compounds with a hit are over-represented: about 15% of the library has one in this group of screens.
DT40 TDP1 no CPT: qHTS for Inhibitors of human tyrosyl-DNA phosphodiesterase 1 (TDP1): qHTS in cells in absence of CPT. DT40 Tdp1-/- hTDP1 cells, no CPT, ATP luminescence, 48 h. Potency, µM (titrated, usually from 46.2 µM), for the others: at the top dose activity change, negative = growth inhibition, actives largely listed as inhibitors. 15% of 420,000 active; note: nearly all actives have a fitted effect of over 55% in size
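Camptothecin absent (DMSO only). Human TDP1-complemented DT40 knockout cells, 400 cells/well, 37 °C for minimum 48 hr; ATP measured via CellTiter-Glo, 30 min dark incubation, luminescence.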
ALOX12 inh: Primary qHTS assay for inhibitors of human arachidonate 12S-lipoxygenase (ALOX12): Round 2. Polyunsaturated fatty acid lipoxygenase ALOX12 (Homo sapiens), P18054. purified 12hLO, xylenol orange hydroperoxide absorbance. Potency, µM (highest dose often 108 µM), for the others: at the highest dose activity change, negative = inhibition, most hits filed as inhibitors. 1.1% of 580,000 active
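Hydroperoxide product was detected by ferrous iron/xylenol orange as the 573 to 405 nm absorbance ratio. Arachidonic acid at 40 uM (final) was turned over for 30 min at room temperature by 150 nM human 12hLO, pH 7.0 Hepes buffer, after 15 min compound preincubation.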
DT40 TDP1 CPT: qHTS for Inhibitors of human tyrosyl-DNA phosphodiesterase 1 (TDP1): qHTS in cells in presence of CPT | 12% of 420,000 active | Potency, µM (titrated, usually from 46.2 µM), inactives show at the highest dose activity change, negative = growth inhibition, hits mostly inhibitors | AID 686979, 2013 | chicken DT40 Tdp1-/-;hTDP1 cells + 20 nM CPT, ATP luminescence, 48 h; note: nearly all actives have a fitted effect of over 55% in size
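Chicken DT40 Tdp1-/- cells stably complemented with human TDP1 were seeded at 400 cells/well in medium containing 20 nM camptothecin, exposed to pin-transferred compounds, and grown at 37 °C for at least 48 hr. Viability was read as ATP luminescence.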
RORg inh: qHTS for inhibitors of ROR gamma transcriptional activity; Nuclear receptor ROR-gamma (Mus musculus), P51450; Drosophila S2 Gal4-RORgamma UAS-luciferase reporter, 20 h; Potency, µM (series often up to 53.6 µM), for inactives: top-dose activity change, negative = inhibition, hits mostly inhibitors; 5.4% of 310,000 active; AID 2551, 2010; note: nearly all actives have a fitted effect of over 60% in size
Target sequence (P51450 whole entry, looked up, the tested form may be a part): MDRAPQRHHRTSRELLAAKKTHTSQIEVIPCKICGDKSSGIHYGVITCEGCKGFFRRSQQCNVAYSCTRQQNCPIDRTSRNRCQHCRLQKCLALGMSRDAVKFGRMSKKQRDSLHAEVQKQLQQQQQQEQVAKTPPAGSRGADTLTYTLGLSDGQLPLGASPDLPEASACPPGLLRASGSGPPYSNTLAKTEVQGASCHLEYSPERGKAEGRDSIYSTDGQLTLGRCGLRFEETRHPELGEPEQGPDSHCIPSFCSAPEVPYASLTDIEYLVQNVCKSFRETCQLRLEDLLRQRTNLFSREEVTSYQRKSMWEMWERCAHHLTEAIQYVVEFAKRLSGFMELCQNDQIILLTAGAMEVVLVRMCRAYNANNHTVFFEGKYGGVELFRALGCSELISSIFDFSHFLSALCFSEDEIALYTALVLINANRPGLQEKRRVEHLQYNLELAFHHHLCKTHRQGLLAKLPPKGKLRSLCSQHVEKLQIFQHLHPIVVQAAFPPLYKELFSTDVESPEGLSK
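Stable Schneider cell line, Gal4 DNA-binding domain fused to ROR gamma, UAS-luciferase. Cmpd 1 hr RT → CuSO4 700 uM final → 20 hr RT → luciferase reagent 10 min → luminescence.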
VP16 counter: VP16 counterscreen qHTS for inhibitors of ROR gamma transcriptional activity. Potency, µM (highest dose often 53.6 µM), without a hit: at the top dose activity, negative = inhibition, most hits filed as inhibitors. Drosophila S2 Gal4-VP16 UAS-luciferase, luminescence, 20 h. 3.5% of 310,000 active;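 note: Gal4-VP16 expression switched on by copper sulfate through the metallothionein promoter; nearly all actives have a fitted effect of over 50% in size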
ELG1 DNA repair: qHTS screen for small molecules that inhibit ELG1-dependent DNA repair in human embryonic kidney (HEK293T) cells expressing luciferase-tagged ELG1 | HEK293T ELG1-luciferase reporter, luminescence, 16 h; DNA damage induced by 5-fluorouridine | Potency, µM (highest dose often 46.1 µM), for inactives: at the highest dose activity change, negative = inhibition, actives largely listed as inhibitors | 2.3% of 330,000 active | AID 504467, 2011; note: nearly all actives have a fitted effect of over 55% in size
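HEK293T cells expressing luciferase-tagged ELG1 (2,000/well) received 5-Fluorouridine plus compound or DMSO for 16 hr at 37 °C. Luciferase was read by ONE-Glo luminescence after 30 min at room temperature.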
* = called active by the depositor; u = inconclusive; x = not tested or not shown; [ ] = another dose, or the depositor's remark. Calls come from the whole dose curve; as a rule, active = well fitted curve in the direction sought with a large enough effect; inconclusive = small, poorly fitted or top-dose-only effect, or another doubt; inactive = no such curve, though single readings can be large; an effect the other way counts as inactive or inconclusive. % is set by controls: 0 for no effect and ±100 for the full control effect; potency is the fitted concentration of half-maximal effect.

SMILES	DT40 TDP1 no CPT	ALOX12 inh	DT40 TDP1 CPT	RORg inh	VP16 counter	ELG1 DNA repair
COc1cccc(CCC(=O)N2Cc3ccccc3OC3(CCN(C)CC3)C2)c1	x	33.5%	x	x	x	x
COc1cc(C(=O)Nc2ccc(NC(=O)c3cccc(Cl)c3)nc2)cc(OC)c1OC	8.2µM*	-15.5%	25.9µM*	13.0%	19.4%	u
CN(C)CCCN(C(=O)c1ccco1)c1nc2cc3c(cc2s1)OCO3	5.17µM*	-5.4%	3.66µM*	-10.1%	-20.1%	19.9%
O=C(Cc1cccs1)N1CCCC(c2nc3c(nnn3Cc3ccc(F)cc3)c(=O)[nH]2)C1 (centres undefined)	0.7%	-11.3%	-24.6%	-2.2%	-4.4%	u
Cc1ccc(CSc2nc3ccccc3c(=O)n2C)cc1	u	0.0%	u	u	u	u
C=CCNC(=S)N/N=C/c1ccc(Cl)cc1Cl	x	55.7%	x	x	x	x
COc1ccc(COc2cc(-c3cccc(OC)c3)nc3ccc(N)cc23)cc1	1.46µM*	-5.3%	1.46µM*	u	-5.7%	-13.5%
Cc1ccc(S(=O)(=O)NCC(C)n2nc(C)cc2C)cc1 (centres undefined)	-20.2%	-6.8%	-109.9%	-14.6%	4.8%	-2.5%
Cc1ccc(CC(=O)NC(C)c2ccccn2)cc1C (centres undefined)	x	32.8%	x	x	x	x
CCCOc1ccc(N)cc1OCCC	x	-20.4%	x	x	x	x
N#CC1(NC(=O)CSc2cc(C(N)=O)c3ccccc3n2)CCCCCC1	x	-4.8%	x	x	x	x
O=C(COc1ccc2cc(Br)ccc2c1)N1CCOCC1	u	63.4%	14.6µM*	x	x	0.0%
Cc1ccc(NC(=O)c2ccc3c(c2)CCN3S(C)(=O)=O)cc1C	u	0.0%	-109.7%	u	u	-3.7%
COC(=O)c1cccc(C(=O)NCC(F)(F)F)c1	x	18.6%	x	x	x	x
Cc1ccc(S(=O)(=O)c2nnn3c2nc(NC2CCCCCC2)c2sccc23)cc1C	20.6µM*	-18.6%	14.6µM*	x	x	x
Cc1cccc(Cc2cnc(N3C(=N)SC(C)C3=O)s2)c1 (centres undefined)	18.4µM*	2.2%	u	0.355µM*	1.12µM*	u
O=C(COC(=O)c1ccccc1C(=O)OCC(=O)NCCc1c[nH]c2ccccc12)NCCc1c[nH]c2ccccc12	23.1µM*	-0.8%	u	x	x	u
CCn1c(SCC(=O)Nc2ccccc2C(=O)OC)nnc1-c1ccoc1C	29.1µM*	u	-28.8%	-17.9%[10 µM]	8.6%	-19.0%
COc1ccc(CC(=O)NCc2cccc(SC)c2)cc1	x	77.6%	x	x	x	x
O=C(Nc1ccc(NC(=O)C2CCCCC2)nc1)c1cccs1	11.6µM*	-7.4%	u	34.3%	28.2%	u
CCN(CC)S(=O)(=O)c1ccc(-c2csc(C)n2)s1	-20.3%	22.5%	-9.8%	12.3%	-12.3%	-0.8%
COc1ccc(/C=C/C(=O)c2ccccc2)cc1COc1ccc(F)cc1	20.6µM*	19.3%	u	u	-4.1%	-22.3%
Cc1ccc(-c2cc(C(F)(F)F)n3ncc(C(=O)O)c3n2)cc1	u	-9.3%	-16.7%	5.8%	-10.5%	9.2%
COC(=O)N/N=C/c1cc([N+](=O)[O-])cc(Br)c1O	u	9.8%	-29.4%	11.2µM*	u	-4.0%
O=C(O)CC1NC(=S)N(Cc2ccccc2)C1=O (centres undefined)	18.4µM*	u	20.6µM*	x	x	x
O=C(c1ccccc1F)N1CCc2n[nH]c(=O)n2CC1	x	37.1%	x	x	x	x
